# The source made the active and inactive calls. The call rests on the fitted dose curve; in most records, active means well fitted cell-killing curve with a large enough effect; inconclusive means small, poorly fitted or top-dose-only effect; inactive means flat fitted curve, though single readings scatter.
# Assay: MultiTox-Fluor Cytotoxicity Assay - LYMP1-003 - Live Cells (AID 962);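 further: cytotoxic hits lower the live-cell protease signal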
# Conditions: LYMP1-003 lymphoblastoid cells, MultiTox-Fluor live-cell protease fluorescence; series mostly up to 92.2 µM
# Excerpt: NIH Chemical Genomics Center [NCGC]
# NIH Molecular Libraries Screening Centers Network [MLSCN]
# National Institutes of Environmental Health Sciences [NIEHS]
# National Toxicology Program [NTP]
# We have developed a 1536-well cell-based assay for quantitative high throughput screening (qHTS) against a number of cell lines to determine in vitro cytotoxicity of small molecules. This particular assay uses a human lymphoblastoid cell line (LYMP1-003) purchased from Coriell Institute.
# NCGC Assay Protocol Summary:
# The MultiTox-Fluor Cytotoxicity Assay (Promega) is a homogeneous method to simultaneously measure the relative number of live and dead cells in culture by detecting changes in cell membrane integrity. There are two fluorogenic peptide substrates in the assay reagent. Viable cells are determined when the cell-permeant substrate (GF-AFC) enters the cell and is cleaved by protease from live cells resulting in liberated fluorophore. This live-cell protease activity restricted to viable cells is proportional to cell number. The dead cells are determined by using fluorogenic cell-impermeant peptide substrate (bis-AAF-R110) which cleaved by dead cell proteases leaking from damaged cell membrane.
# Using the MultiTox-Fluor Cytotoxicity Assay, the relative number of live cells was measured in the lymphoblastoid cell line with complete culture medium following compound treatment for 16 hours. The assay was performed in opaque black Kalypsys 1536-well plates. In the screen, tetraoctylammonium bromide was used as positive control. Library compounds were measured for their ability to cause acute toxicity in the cell line, as reflected by a decrease in live cell protease activity, in a concentration-dependent manner. […] AC50 values were determined from concentration-response data modeled with the standard Hill equation.
# qHTS protocol for MultiTox-Fluor Cytotoxicity assay
# [Step] [Parameter] [Value] [Description]
# 1. Reagent; 5 uL; 2500 lymphoblastoid cells/well
# 2. Time; 5 hr; 37 C incubation
# 4. Controls; 23 nL; Tetraoctylammonium bromide 6.4pM to 92 uM
# 5. Time; 16 hr; 37 C incubation
# 6. Reagent; 5 uL; MuliTox-Fluor Assay reagent
# 7. Time; 60 min; Room Temperature
# 8. Detection; live-cell fluorescence (Ex/Em=405/510); EnVision plate reader
# Keywords: cell viability, cytotoxicity, lymphoblastoid cell line, fluorescence, NTPHTS, NTPHTS_NCGC, NIEHS, EPA, DSSTox, MLSMR, MLSCN, NIH Roadmap, qHTS, NCGC
row,SMILES,outcome
1,CCCCOCCOCCOCc1cc2c(cc1CCC)OCO2,inactive
2,CN=C(NC#N)NCCSCc1nc[nH]c1C,inactive
3,CCCCNC(=O)NS(=O)(=O)c1ccc(C)cc1,inactive
4,NC(=Nc1ccccc1)Nc1ccccc1,inactive
5,Nc1nc(N)c2nc(-c3ccccc3)c(N)nc2n1,inactive
6,COC(=O)[C@H]1[C@H]2C[C@@H]3c4[nH]c5cc(OC)ccc5c4CCN3C[C@H]2C[C@@H](OC(=O)c2cc(OC)c(OC)c(OC)c2)[C@@H]1OC,inactive
7,NC(=O)N1c2ccccc2C=Cc2ccccc21,inactive
8,COc1cc(Cc2cnc(N)nc2N)cc(OC)c1OC,inactive
9,O=c1[nH]c(=O)n([C@H]2C[C@H](O)[C@@H](CO)O2)cc1Br,inactive
10,COc1ccc(CN(CCN(C)C)c2ccccn2)cc1,inactive

# Reference: PubChem BioAssay (NCATS)
